Source: PubChem
Rows were chosen to be rich in hits. Some 4% of all compounds tested hit in one or more screens of this group.
RecA splice inh: inhibitors of M. tuberculosis RecA intein splicing; cell-free RecA intein splicing, fluorescence; inhibition, % (test concentration not listed); 0.75% of 290,000 active; AID 2221; in the data active = inhibition above about 30%; inconclusive = no clear call, values can overlap the other calls
Rv3671c inh: inhibitors of M. tuberculosis serine protease Rv3671c. P9WHR9. inhibition, % at 5.96 µM. 0.048% of 320,000 active; in the data active = inhibition above about 38%;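 also: extracellular domain of Rv3671c used as enzyme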
Mtb UGM inh: Mtb UDP-galactopyranose mutase inhibition; P9WIQ1; purified UGM, fluorescence polarization probe displacement; inhibition, % at 10 µM; 0.06% of 320,000 active; AID 504406; in the data active = inhibition above about 10%, passing the limit was not always enough; inconclusive = no clear call, values can overlap the other calls
GDH-TPI inh: counter-screen for M. tuberculosis FBA inhibitors: GDH-TPI coupled enzymes. 1.2% of 360,000 active. inhibition, % at 4.8 µM. AID 588335. GDH-TPI coupled enzyme counterscreen, NADH absorbance; in the data active = inhibition above about 30%
Mtb betalactam: beta-lactam sensitization of Mtb H37Rv; M. tuberculosis H37Rv growth with meropenem, percent inhibition; inhibition, % at 25 µM; 0.27% of 330,000 active; call rule not given here;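 also: growth measured after seven days incubation then overnight dye step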
Mtb FBA inh: inhibits M. tuberculosis FBA enzyme; P9WQA3; purified M. tuberculosis FBA, fluorescence read-out; inhibition, % at 1 µM; 2.3% of 360,000 active; AID 588726; in the data active = inhibition above about 27%
Target sequence (P9WQA3 whole entry, looked up): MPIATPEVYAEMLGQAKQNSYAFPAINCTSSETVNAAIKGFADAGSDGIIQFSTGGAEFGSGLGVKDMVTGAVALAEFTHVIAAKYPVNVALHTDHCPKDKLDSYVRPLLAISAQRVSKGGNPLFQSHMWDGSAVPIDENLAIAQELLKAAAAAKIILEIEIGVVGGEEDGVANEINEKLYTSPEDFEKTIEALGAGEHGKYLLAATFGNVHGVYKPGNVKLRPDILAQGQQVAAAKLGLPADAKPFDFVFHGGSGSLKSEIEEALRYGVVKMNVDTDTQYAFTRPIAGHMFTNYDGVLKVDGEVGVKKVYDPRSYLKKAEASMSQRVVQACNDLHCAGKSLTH
Large screens that a line does not name were inactive.

O=C1CS/C(=C\[N+](=O)[O-])N1c1ccc(OC(F)(F)F)cc1	RecA splice inh 35.7
CCN1C(=O)N/C(=C/c2cc(C)n(Cc3ccccc3)c2C)C1=O	GDH-TPI inh 32
COc1ccccc1CNC(=O)C1CCCN(S(=O)(=O)c2c(C)[nH]c(=O)[nH]c2=O)C1 (stereo unspecified)	Mtb FBA inh 65.5
CN(C)/C=C1\N=C(c2ccccc2)OC1=O	GDH-TPI inh 35
N#Cc1nc(-c2ccccc2F)oc1NCCc1ccccc1	Mtb FBA inh 122
Cc1onc(-c2c(Cl)cccc2Cl)c1C(=O)n1nnc2ccccc21	RecA splice inh 37.4 (no result: GDH-TPI inh, Mtb FBA inh)
N#Cc1nc(-c2cccs2)oc1NCCN1CCOCC1	GDH-TPI inh 32, Mtb FBA inh 195
O=C(N/N=C/c1c[nH]c2ccccc12)c1ccc(O)c(O)c1	GDH-TPI inh 36.1
CC(=O)c1ccc(Nc2nc(C(N)CC(C)C)cs2)cc1 (stereo unspecified)	GDH-TPI inh 32.0 (no result: RecA splice inh, Rv3671c inh, Mtb UGM inh, Mtb betalactam)
COc1ccc(O)c(CN2CC3CCC(CC3)C2)c1	none (no result: RecA splice inh, Rv3671c inh, Mtb UGM inh, Mtb betalactam)
CCCCCC(=O)Nc1c2c(nc3ccccc13)CCC2	none
O=C(N/N=C/c1cccc2ccccc12)c1ccc(CN2CCOCC2)cc1	GDH-TPI inh 41
O=C(CSc1ccc(Cl)cc1)NC(=O)c1ccccc1	none (no result: RecA splice inh)
Cc1ccc(S(=O)(=O)N2CCCN(C(C)c3nc4ccccc4c(=O)[nH]3)CC2)cc1 (stereo unspecified)	none (no result: RecA splice inh)
Brc1ccc(Cn2c(-c3ccc(Br)o3)nc3ccccc32)o1	RecA splice inh 30 (no result: Rv3671c inh, Mtb UGM inh, Mtb betalactam)
Cc1ccc2cc3cc(C(=O)NCCN4CCOCC4)oc3nc2c1	GDH-TPI inh 48, Mtb FBA inh 91
COc1ccc(CCN2CC(C(=O)N(C)Cc3cccnc3)CC2=O)cc1OC (stereo unspecified)	none (no result: RecA splice inh)
Cc1ccc(N2C(=O)C(Cl)=C(NCCO)C2=O)c(C)c1	RecA splice inh 32.8
Cc1c(C=NNc2ccccc2)[nH]c(=O)[nH]c1=O	GDH-TPI inh 32 (no result: RecA splice inh, Rv3671c inh, Mtb UGM inh, Mtb betalactam)
Cc1ccc(S(=O)(=O)N2CCN(C(=O)CN3CCCSc4ccccc43)CC2)cc1	none (no result: RecA splice inh)
COc1cc(NC(=O)COc2cc(C)cc3oc(=O)c(C)c(C)c23)cc(OC)c1OC	none
COC(=O)c1ccc(-c2ncc[nH]2)cc1	Mtb FBA inh active
CCN1CCN(CCCNC(=O)c2cc3cc4ccc(OC)cc4nc3o2)CC1	Mtb FBA inh active
CCCCN1C(=O)C(CC(=O)NCc2ccco2)CC(C(=O)N(C)C)=C1C (stereo unspecified)	none (no result: RecA splice inh, Rv3671c inh, Mtb UGM inh, Mtb betalactam)
CNC(=O)c1nnsc1S(=O)(=O)c1ccc(Cl)cc1	RecA splice inh 40 (no result: Rv3671c inh, Mtb UGM inh, Mtb betalactam)
COc1cccc(/C=N/Nc2ncnc(Cl)c2N)c1O	GDH-TPI inh 31.6
COc1cc2[nH]c(=S)nc(NC3CCCCCC3)c2cc1OC	none
OCC[C@@H]1NCc2cc(CO)cc(-c3ccccc3)c21	none (no result: RecA splice inh, Rv3671c inh, Mtb UGM inh, Mtb betalactam)
CCCCc1nnc(NC(=O)c2ccc3[nH]c(=O)c(=O)[nH]c3c2)s1	GDH-TPI inh 45.9
CC1(C(=O)O)CCCN(C(=O)C2(c3ccc(Cl)cc3)CCCC2)C1 (stereo unspecified)	none (no result: RecA splice inh, Rv3671c inh, Mtb UGM inh, Mtb betalactam)
C[C@]12C=CC(=O)C=C1CC[C@@H]1[C@@H]2[C@@H](O)C[C@@]2(C)[C@H]1CC[C@]2(O)C(=O)COC(=O)CCC(=O)NCCc1ccc(O)cc1	none (no result: Rv3671c inh)
O=C(NC1=NCCS1)c1ccc(Cl)cc1	none
O=C(c1cc(-c2ccc(Cl)cc2)n[nH]1)N1CCN(C(=O)c2ccco2)CC1	Mtb betalactam inconclusive
Cc1ccc(/C=C2/SC(=S)N(CCCC(=O)Nc3ccc(O)cc3)C2=O)cc1	none (no result: Rv3671c inh, Mtb UGM inh, Mtb betalactam)
CCCN=C1N(C)C[C@@H]2[C@@H]3C(=O)N(C)C(=O)[C@@H]3[C@](Cc3ccccc3)(C(=O)OC)N12	none (no result: RecA splice inh, Rv3671c inh, Mtb UGM inh, Mtb betalactam)
O=C(NCc1ccco1)/C(=C/C=C\c1ccccc1)NC(=O)c1ccc(Br)o1	GDH-TPI inh 35
O=S1(=O)CCN2C=C(Cl)C=C(Cl)C2=N1	Mtb FBA inh 140
Cn1cc(/C=N\NC(=O)c2cccs2)c2ccccc21	GDH-TPI inh 32
COc1ccc(/C=N/NC2=NS(=O)(=O)c3ccccc32)cc1OC	GDH-TPI inh 34.9
CCOC(=O)c1cnc2ccc(Cl)cc2c1NCCN(C)C	Mtb UGM inh 20.2
CCCC(=O)N1CCCC(C(=O)c2cccc(OC(C)C)c2)C1 (stereo unspecified)	none
Nc1ccccc1N=Cc1ccc(-c2cccc(Cl)c2)o1	Mtb FBA inh 145.8
O=c1oc2c(CN3CCOCC3)c(O)ccc2c2ccccc12	none
CCN(CC)c1ccc(-c2nn3c(-c4n[nH]c5c4CCC5)nnc3s2)cc1	Mtb FBA inh 40
COc1ccc(/C=C/C(=O)Nc2nc(N)n(-c3ccccc3)n2)cc1	GDH-TPI inh 33.5
CCc1noc(C)c1C(=O)OCC(=O)Nc1cccc(C)c1	none (no result: RecA splice inh)
Cc1noc(NS(=O)(=O)c2ccc(NC(=O)c3ccc(N(C)C)cc3)cc2)c1C	GDH-TPI inh 32.2 (no result: RecA splice inh)
CN1/C(=C\C=N\NC(=O)c2ccc(O)cc2)C(C)(C)c2ccccc21	GDH-TPI inh 40
CCCCC(NC(=O)COc1cc2c(c3oc(=O)cc(C)c13)CCC(C)(C)O2)C(=O)O (stereo unspecified)	Mtb FBA inh active
CN(C)CCNc1oc(/C=C/c2ccccc2)nc1C#N	Mtb FBA inh 135
N#C/C(=C\c1ccc(O)c([N+](=O)[O-])c1)C(=O)NCc1ccccc1	GDH-TPI inh 44
CCCC(=O)Nc1nc2ccc(C(=O)OCC)cc2s1	none
Cc1noc(/C=C/N(C)C)c1S(=O)(=O)N1CCCC(C(=O)Nc2ccc(F)cc2F)C1 (stereo unspecified)	GDH-TPI inh 39.3
O=Cc1cn(-c2ccccc2)nc1-c1ccccc1	none
O=C(O)Cn1c(-c2ccccc2)nc2ccccc21	none
O=C(CCN1C(=O)C2CCCCC2C1=O)N1CCN(S(=O)(=O)c2c(F)cccc2F)CC1 (stereo unspecified)	none
COc1ccccc1C(=O)NCCCN1CCCC1=O	none
C=CCn1c(NS(=O)(=O)c2ccccc2)c(S(=O)(=O)c2ccc(C)cc2)c2nc3ccccc3nc21	none
CC(C)(C)OC(=O)C[C@H]1C/C=C\C[C@H](CC(=O)NCCO)C(=O)N[C@@H](Cc2ccccc2)COC1=O	none (no result: RecA splice inh)
Cc1cccc2cc(-c3nc4ccc(C(=O)O)cc4[nH]3)c(=O)oc12	GDH-TPI inh 31, Mtb FBA inh 34
COc1cccc2cc(-c3nc4ccccc4[nH]3)c(=O)oc12	GDH-TPI inh 31
COc1cc(Cn2c3ccc(NC(=O)NCc4ccc(F)cc4)cc3c(=O)n2C)ccc1F	Mtb FBA inh 145.7 (no result: RecA splice inh, Rv3671c inh, Mtb UGM inh, Mtb betalactam)
O=C(CC(=O)Nc1cccc(F)c1)Nc1cccc(F)c1	none
Cc1cccc(COCC(Cc2ccccc2)N2CCN(C(=O)c3ccc(Cl)c(Cl)c3)CCC2=O)c1 (stereo unspecified)	none
